Source: PubChem (several laboratories)
PAX8 reporter: inhibitors of PAX8-driven TPO luciferase reporter, primary screen, RMG-I cells, single concentration; SteadyGlo, 24 h; inhibition, % at 12.6 µM; actives 1.2% (n = 360,000); AID 652154, 2013;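 active means mean replicate inhibition at least 60% with every replicate also reaching 60%; inconclusive means only one of the two criteria is met; inactive means mean below 60% and not all replicates reaching 60%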;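 further: luciferase light reporting Pax8 driven TPO promoter activity; plate controls were median of neutral control wells for no effect and mitoxantrone controls for full effect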
TROY NFkB inh: inhibitors of TROY-driven NF-kB signaling, primary screen, Q293 LMP1-TROYcd cells, NF-kB luciferase, uHTS | Q293 LMP1-TROYcd NF-kB luciferase reporter, 4 h | inhibition, % at 10 µM | actives 0.98% (n = 360,000);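 active means compounds whose plate-normalised and pattern-corrected inhibition of the luciferase reporter signal at the single screening dose is 50% or more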
LMP1 NFkB inh: EBV LMP1-driven NF-kappaB luciferase reporter inhibitors, primary screen, cell-based, luminescence, single point; inhibition, % at 12.5 µM; AID 504558, 2011; actives 0.69% (n = 350,000); LMP1-induced NF-kappaB luciferase reporter cells; in the data active means inhibition above about 41%; inconclusive means no clear call, values can overlap the other calls;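 further: 0% = neutral control wells and 100% = reference inhibitor control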
LGR2 antag: inhibitors of bursicon-induced LGR2 CRE-luciferase signal, primary screen, cell-based, HEK293, CRE-luciferase reporter, bursicon stimulation | AID 720647, 2013 | bursicon-stimulated, 4 h | inhibition, % at 9.99 µM | actives 0.35% (n = 380,000);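 active means drop in luminescence signal, shown as inhibition above about 50% in the replicate tests, limit read from the data, passing the limit was not always enough; inconclusive means probably only some replicates passing the limit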;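 further: agonist challenge used bursicon conditioned medium at about half maximal strength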
EWS-Fli inh: EWS/Fli-driven NR0B1 reporter inhibitors, primary screen, A673 cells, NR0B1 luciferase, luminescence, MLPCN library | viability-normalised | inhibition, % at 12.6 µM | actives 0.67% (n = 350,000);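 active means mean inhibition of at least 50% after viability correction, with every replicate also passing that limit; inconclusive means mean reaches 50% but only one of two replicates passes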;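 further: firefly luciferase signal divided by Alamar Blue viability fluorescence both relative to DMSO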
TWEAK-Fn14 inh: inhibitors of TWEAK-Fn14 signaling, primary screen, luciferase reporter cells, uHTS; TWEAK-stimulated Fn14 reporter cells, luciferase luminescence, 8 h; inhibition, % at 10 µM; actives 2% (n = 360,000); in the data active means inhibition above about 50%
* = called active by the depositor; ? = inconclusive; nt = not tested or not shown; ! = not confirmed by another sample. A selection: hits, their analogues and other compounds. The true share with any hit is near 3.2%.

SMILES | PAX8 reporter | TROY NFkB inh | LMP1 NFkB inh | LGR2 antag | EWS-Fli inh | TWEAK-Fn14 inh
CN1CCN(c2nc3c(c(=O)n(C)c(=O)n3C)n2Cc2ccccc2F)CC1 | 11 | 2 | 2 | -15 | 21 | 0
COc1ccc(NC(C)=O)cc1NC(C)C(=O)Nc1cccc2ccccc12 (stereo not drawn) | nt | 57* | 5 | -1 | nt | 37
Oc1ccc(CN2CCc3ccccc3C2)c2cccnc12 | nt | -18 | 82* | nt | nt | -11
CC(C)[n+]1ccn(C2=C([O-])c3ccccc3C(=O)/C2=N\S(=O)(=O)c2ccccc2)c1 | 30 | -4 | 4 | nt | 19 | 12
C[C@@H]1CN([C@H](C)CO)C(=O)c2cc(-c3cccnc3)cnc2O[C@@H]1CN(C)C(=O)Nc1ccc2c(c1)OCO2 | nt | nt | nt | -18 | -10 | nt
COc1ccccc1NS(=O)(=O)c1cc(NC(=O)C2=NNC(=O)CC2)ccc1C | 17 | 5 | 6 | 13 | -20 | 2
CC(=O)Nc1ccc(-c2ccnc3c2CC(C(=O)NCc2ccco2)O3)cc1 (stereo not drawn) | ? | 28 | nt | -10 | 62* | -8
CN(C)CCCN(C(=O)c1ccc(S(=O)(=O)N2CCc3ccccc3C2)cc1)c1nc2ccc(F)cc2s1 | 13 | 0 | -39 | 12 | 58* | -208
Cc1ccc(S(=O)(=O)N(C)C[C@H]2Oc3c(NC(=O)NC(C)C)cccc3C(=O)N([C@H](C)CO)C[C@@H]2C)cc1 | 4 | nt | nt | 8 | -6 | nt
O=C(O)c1cc2cc(F)ccc2[nH]1 | 13 | -9 | 85* | 4 | 3 | -1
Brc1cccc(CSc2nnc(-c3ccncc3)o2)c1 | -25 | 24 | 71* | 34 | -16 | 62*
CNC(=O)COC(=O)/C=C/c1cn(-c2ccccc2)nc1-c1ccc2c(c1)OCCO2 | 6 | 0 | -3 | -14 | 1 | 8
NC(N)=NC(=O)c1nc(Cl)c(N2CCCCCC2)nc1N | -54 | -66 | 74* | -57 | 7 | -31
Cc1sc(NC(=O)c2ccco2)c(C(c2ccncc2)N2CCOCC2)c1C (stereo not drawn) | 14 | 0 | -5 | nt | nt | -22
Cc1ccc(C(=O)CSc2nnc3ccccn23)c(C)c1 | -41 | 21 | -3 | 30 | 0 | 64*
O=C(Nc1ccc2nc3n(c(=O)c2c1)CCCCC3)c1c(F)ccc([N+](=O)[O-])c1F | 72* | 86* | 80* | 0 | nt | 106*
CC(C)NC(=O)N(C)C[C@@H]1Oc2ccc(NC(=O)CCC(F)(F)F)cc2C(=O)N([C@@H](C)CO)C[C@H]1C | -29 | nt | nt | -15 | 10 | nt
CO[C@H]1CN(C)C(=O)c2cc(NC(C)=O)ccc2OC[C@H](C)N(C(=O)Cc2cccnc2)C[C@H]1C | 2 | nt | nt | 7 | -4 | nt
O=C1CSC(c2ccc(F)cc2)N1c1ccccc1F (stereo not drawn) | 7 | -6 | -1 | -4 | -4 | 14
O=C(C[C@@H]1C[C@@H]2c3cc(NC(=O)Nc4ccccc4F)ccc3O[C@@H]2[C@@H](CO)O1)NCc1ccc(Oc2ccccc2)cc1 | -1 | nt | nt | -10 | -1 | nt
O=C(NCc1ccc(F)cc1)[C@H]1[C@H](CO)[C@H]2Cn3c(cccc3=O)[C@@H]1N2Cc1cccnc1 | nt | nt | nt | -4 | -1 | nt
O=C(C[C@H]1CC[C@H](NC(=O)Cc2cccnc2)[C@@H](CO)O1)Nc1ccccc1 | nt | nt | nt | -4 | 7 | nt
C=CCn1c(=O)/c(=C/c2ccc(Cl)cc2)s/c1=C(\C#N)c1nnc2n1CCCCC2 | 13 | -1 | 71* | 46 | -3 | 32
C[C@@H]1CCCCO[C@@H](CN(C)Cc2ccc(C(F)(F)F)cc2)[C@H](C)CN([C@H](C)CO)C(=O)c2cc(NS(=O)(=O)c3cccs3)ccc2O1 | 89* | nt | nt | 6 | 9 | nt
Cc1ccccc1S(=O)(=O)NCC[C@@H]1CC[C@@H](NC(=O)Nc2cccc(Cl)c2)[C@H](CO)O1 | 8 | nt | nt | 0 | 4 | nt
SMILES | PAX8 reporter | TROY NFkB inh | LMP1 NFkB inh | LGR2 antag | EWS-Fli inh | TWEAK-Fn14 inh
CCCC(=O)NC(c1ccc(OC)c(OC)c1)c1c(O)ccc2ccccc12 (stereo not drawn) | nt | -13 | -2 | nt | nt | 5
COc1cccc(/C=N/NC(=O)c2cc3cc([N+](=O)[O-])ccc3s2)c1O | 33 | 17 | 64* | 24 | 21 | -6
C[C@@H]1CN([C@H](C)CO)C(=O)c2cc(NC(=O)CCC(F)(F)F)ccc2O[C@@H](C)CCCCO[C@@H]1CN(C)Cc1ccncc1 | 1 | nt | nt | 2 | 5 | nt
N/C(=N\OC(=O)c1ccccc1Cl)c1ccc(Cl)cc1 | nt | 16 | -61 | nt | nt | 32
Cc1cnc(NC(=O)c2ccc3c(c2)OCCO3)s1 | 99* | 85* | 79* | 96* | 77* | 103*
S=C(NCC1CCCCC1)Nc1ccc(Oc2ccccc2)cc1 | -13 | 46 | 48* | -1 | -6 | 18
CCOc1cc(/C=C(\CC(=O)O)c2nc3ccccc3s2)ccc1OC | -14 | 37 | -4 | -13 | 5 | 62*
O=C(C1CC1)N1CC2(C1)[C@H](c1ccccc1)[C@H](CO)N2CCC(F)(F)F | nt | nt | nt | -4 | 10 | nt
C[C@H](CO)N1C[C@H](C)[C@@H](CN(C)C(=O)Nc2ccc(C(F)(F)F)cc2)Oc2ccc(NS(C)(=O)=O)cc2CC1=O | 7 | nt | nt | 0 | -8 | nt
COc1ncnc2c1ncn2CCCNCCCN1CCCC1=O | 72* | -2 | 4 | -19 | 2 | -15
COc1ccc(C=CC(=O)c2c(OC)cc(OC)c(OC)c2O)cc1 | -4 | 17 | -1 | 38 | -6 | 68*
Cc1noc(C)c1S(=O)(=O)Nc1ccc2c(c1)C(=O)N([C@@H](C)CO)C[C@H](C)[C@@H](CN(C)C(=O)NC(C)C)O2 | nt | nt | nt | -8 | -1 | nt
COc1cccc(C(=O)/C=C/c2ccc(OCC#N)c(OC)c2)c1 | 18 | 1 | 7 | 21 | nt | 84*
Clc1ccc(-c2nc(-c3ccncc3)no2)c(Cl)c1 | -185 | -11 | -22 | -70 | -56 | 16
O=C(Cc1cccs1)N1CCN=C1SCc1cccc(F)c1 | 1 | -4 | 2 | 8 | 1 | 81*
Nc1nonc1-n1nnc(C(=O)N/N=C/c2cccc(Cl)c2)c1-c1cccs1 | -29 | 6 | -1 | 3 | nt | 51*
CC(O)[C@H]1CN=C(N)N1CCc1cc(C(F)(F)F)cc(C(F)(F)F)c1 (stereo partly drawn) | -17 | -1 | 4 | 0 | 16 | 5
CN(C)C(=O)c1cccc(-c2ccc([C@@H]3[C@H]4CN(C(=O)Cc5ccccc5)CC(=O)N4[C@H]3CO)cc2)c1 | 2 | nt | nt | 4 | 9 | nt
O=C(c1cc(-c2ccc3c(c2)OCO3)on1)N1CCN(c2ccc(F)cc2)CC1 | nt | -22 | -7 | -13 | nt | -11
Cc1cccc(S(=O)(=O)N2CC[C@@H]3[C@H]2c2cc(C4=CCCCC4)ccc2N[C@@H]3CO)c1 | 91* | nt | nt | -20 | 8 | nt
CN(C)C(=O)c1ccc(-c2ccc(C3[C@@H]4CN(C(=O)CN5CCOCC5)C[C@H]3N4)cc2)cc1 (stereo partly drawn) | -7 | nt | nt | 7 | -3 | nt
